ELG1 DNA repair: qHTS screen for small molecules that inhibit ELG1-dependent DNA repair in human embryonic kidney (HEK293T) cells expressing luciferase-tagged ELG1; HEK293T ELG1-luciferase reporter, luminescence, 16 h; DNA damage induced by 5-fluorouridine; Potency, µM (doses to about 46.1 µM), for the others: at the top dose activity change, negative = inhibition, hits mostly inhibitors; 330,000 tested, 2.3% active; note: potency is the fitted concentration of half-maximal effect; nearly all actives have a fitted effect of over 55% in size
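DMSO vehicle served as the neutral condition. Each well held 2,000 cells given 5-fluorouridine plus compound; after 16 hr at 37 °C/5% CO2, ONE-Glo was added and luciferase measured 30 min later.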
HT1080NT lethal: qHTS for induction of synthetic lethality in tumor cells producing 2HG: qHTS for the HT-1080-NT fibrosarcoma cell line; HT-1080-NT fibrosarcoma viability, CellTiter-Glo ATP luminescence, 48 h; Potency, µM (titrated, usually from 46.1 µM), without a hit: at the highest dose activity, negative = less viability, hits mostly cytotoxic; 360,000 tested, 1.6% active; AID 686970, 2013;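 note: NT is the 2HG producing partner of a matched IDH1 knockdown line; potency is the fitted concentration of half-maximal effect; 0% = DMSO-treated cells and -100% = media-only wells without cells; nearly all actives have a fitted effect of over 55% in size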
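HT-1080-NT fibrosarcoma cells (2HG-overproducing), 750 cells/well in RPMI with 5% FBS, dosed after 2 h and incubated 48 h at 37C. CellTiter-Glo luminescence normalized to DMSO and no-cell wells; concentration-response curves fitted and classed.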
TDP1 cell CPT: qHTS for Inhibitors of human tyrosyl-DNA phosphodiesterase 1 (TDP1): qHTS in cells in presence of CPT; AID 686979, 2013; Potency, µM (series often up to 46.2 µM), for inactives: at the top dose activity change, negative = growth inhibition, most hits filed as inhibitors; chicken DT40 Tdp1-/-;hTDP1 cells + 20 nM CPT, ATP luminescence, 48 h; 420,000 tested, 12% active; note: potency is the fitted concentration of half-maximal effect; nearly all actives have a fitted effect of over 55% in size
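Chicken DT40 Tdp1-/- cells complemented with human TDP1, 400 cells/well, exposed to compounds plus 20 nM camptothecin for at least 48 h at 37 C; viability read as ATP content by CellTiter-Glo luminescence.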
HT1080 IDH1KD tx: qHTS for induction of synthetic lethality in tumor cells producing 2HG: qHTS for the HT-1080-IDH1KD cell line; HT-1080 IDH1 knockdown viability, ATP luminescence, 48 h; 360,000 tested, 2% active; Potency, µM (top dose mostly 46.1 µM), inactives show at the highest dose activity, negative = toxicity, hits mostly cytotoxic;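 note: potency is the fitted concentration of half-maximal effect; 0% = DMSO wells and -100% = cell-free medium wells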
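% activity derives from luminescence (CellTiter-Glo), normalised to DMSO and no-cell wells. HT-1080-IDH1KD cells, 750/well, had 48 h compound exposure at 37 °C.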
TDP1 cell noCPT: qHTS for Inhibitors of human tyrosyl-DNA phosphodiesterase 1 (TDP1): qHTS in cells in absence of CPT. DT40 Tdp1-/- hTDP1 cells, no CPT, ATP luminescence, 48 h. Potency, µM (doses to about 46.2 µM), for the others: at the top dose activity change, negative = growth inhibition, usual class: inhibitors. 420,000 tested, 15% active. AID 686978, 2013; note: potency is the fitted concentration of half-maximal effect; nearly all actives have a fitted effect of over 55% in size
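Chicken DT40 Tdp1-/- cells complemented with human TDP1, screened without camptothecin (DMSO vehicle only), 400 cells/well. Compounds pin-transferred, cells incubated at 37 °C for at least 48 hr. Growth read as ATP-dependent luminescence (CellTiter-Glo, 30 min at RT).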
IL-1B inflam inh: qHTS for Inhibitors of Inflammasome Signaling: IL-1-beta AlphaLISA Primary Screen. THP-1 LPS/ATP IL-1B secretion, AlphaLISA, 16 h; active compounds read low. activity change, % at 57.5 µM. 360,000 tested, 4.7% active; in the data active = activity change below about -50%; inconclusive = mostly about -30% to -49%
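THP-1 cells pretreated 1 hr with compounds (up to 57.5 uM final), then stimulated with LPS (250 ng/mL final) plus ATP (1.25 mM final); secreted IL-1B measured by AlphaLISA after 16 hr, decreased signal indicating inhibition.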
Starred values were filed as active, the others as inactive; ? = inconclusive; nt = no result given; [ ] = remark or other dose. Rows were chosen to be rich in hits. Some 19% of all compounds tested hit in one or more screens of this group. Unless noted, calls come from the whole dose curve; as a rule, active = well fitted curve in the direction sought with a large enough effect; inconclusive = small, poorly fitted or top-dose-only effect, or another doubt; inactive = no such curve, though single readings can be large; an effect the other way counts as inactive or inconclusive. Unless noted, % is set by controls: 0 for no effect and ±100 for the full control effect.

SMILES	ELG1 DNA repair	HT1080NT lethal	TDP1 cell CPT	HT1080 IDH1KD tx	TDP1 cell noCPT	IL-1B inflam inh
Cc1ccc(-c2nc3ncccn3c2NC2CCCCC2)o1	-27.5%	0.5%	?	-7.7%	?	-4.8
O=C(CSc1nnc(-c2ccccc2F)o1)NC(=O)Cc1ccccc1	-2.5%	-1.4%	-14.5%	3.2%	26.6%	13.6
Cc1ccc(S(=O)(=O)Nc2ccc3ccccc3c2)cc1	nt	-5.8%	?	-2.5%	?	?
CCCc1ccc(OCc2nc(-c3ccc(NC(=O)c4ccco4)cc3)no2)cc1	?	?	?	?	?	32.1
CC(C)(C)OC(=O)N1CCC(c2c(C(=O)NCCN3CCc4ccccc4C3)cnn2-c2ccc(F)cc2F)CC1	nt	nt	20.6µM*	nt	11.6µM*	nt
CCC(CC)C(=O)Nc1c(C(=O)N2CCN(c3ccccc3F)CC2)oc2ccccc12	nt	nt	14.6µM*	nt	10.3µM*	nt
Cc1sc(NC(=O)c2ccco2)c(C(c2cccnc2)N2CCN(CCO)CC2)c1C (stereo not drawn)	-2.1%	-5.7%	-29.1%	0.3%	0.2%	-12.0
Cc1cc(OC(C)C(=O)N(Cc2ccco2)C2CCS(=O)(=O)C2)cc(C)c1Cl (stereo not drawn)	-6.3%	-0.2%	?	11.7%	20.6µM*	-28.2
Oc1ccc(C[C@H]2CNCCN2CCc2cc(C(F)(F)F)cc(C(F)(F)F)c2)cc1	11.5%	?	10.3µM*	-0.4%	?	?
CC(C)(C)NC(=O)COc1ccccc1C#N	3.7%	1.6%	-25.1%	10.3%	-3.5%	-2.2
O=C(CN1C2=NCCN2c2ccccc21)c1ccc2c(c1)OCO2	1.7%	0.0%	?	?	?	-81.3*
CC(C)(C)c1ccc(C(=O)NCCNC(=O)c2ccco2)cc1	26.6%	-0.3%	0.2%	-9.4%	-22.1%	40.6
COc1cccc2oc(-c3ccco3)cc(=O)c12	?	0.0%	20.6µM*	-20.4%	14.6µM*	-101.4*
CCOc1ccc(CNC(=O)c2cc3ccccn3n2)cc1OC	nt	nt	-20.3%	nt	-4.9%	nt
CN(Cc1ccccc1)C(=O)COC(=O)c1ccccc1NS(=O)(=O)c1cccc(N)c1	-24.7%	12.2%	?	3.1%	?	8.7
COc1ccc(N2CCN(C(=O)C3CCN(c4nc5ccc(C)cc5[nH]4)CC3)CC2)cc1	nt	nt	10.3µM*	nt	8.2µM*	nt
COC(=O)c1nc2n(n1)C(c1cc(OC)ccc1OC)C(C(=O)Nc1ccc(C)cc1C)=C(C)N2 (stereo not drawn)	nt	nt	-20.3%	nt	10.2%	nt
Cc1ccccc1NC(=O)C1CCCN(S(=O)(=O)c2ccc3c(c2)C(C)(C)C(=O)N3C)C1 (stereo not drawn)	18.7%	-1.6%	7.9%	1.4%	?	-0.8
Cc1ccsc1C(=O)N/N=C/C=C/c1ccccc1[N+](=O)[O-]	?	-6.7%	20.6µM*	-4.6%	?	-4.2
Fc1ccc(CCNC(=S)Nc2ccc(F)c(Cl)c2)cc1	?	?	18.4µM*	?	?	-82.9*
COc1ccc(-c2nc3cnc(N(C)C)nc3n(CCc3ccccc3)c2=O)cc1	nt	nt	23.6%	nt	6.5%	nt
Cc1ccc(NS(=O)(=O)c2ccc(OCC(=O)NCc3ccco3)cc2)cc1	-19.7%	-6.8%	18.4µM*	-2.9%[9.24 µM]	?	-19.6
COc1cc(NS(=O)(=O)c2ccc(C)cc2)c2ncccc2c1	?	-29.8%	0.82µM*	?	1.16µM*	54.1
CCN1CCCC1CNC(=O)c1cnn(-c2nccc(-c3ccco3)n2)c1C1CC1 (stereo not drawn)	nt	nt	4.8%	nt	3.3%	nt
Cc1cc(OCC(=O)N(Cc2ccco2)C2CCS(=O)(=O)C2)cc(C)c1Cl (stereo not drawn)	-4.7%	-4.5%	-27.4%	-18.9%	?	-10.9
SMILES	ELG1 DNA repair	HT1080NT lethal	TDP1 cell CPT	HT1080 IDH1KD tx	TDP1 cell noCPT	IL-1B inflam inh
CCOc1ccc(N(C)C(=O)CCc2nnc3ccc(N4CCCCC4)nn23)cc1	-3.5%	-3.0%	?	-0.1%	-22.0%	-8.9
Cc1ccn2c(NC3CCCCC3)c(-c3ccc(C)o3)nc2c1	nt	?	15.8µM*	-24.3%	11.2µM*	nt
COC(CNC(=S)Nc1ccc([N+](=O)[O-])cc1)OC	4.2%	2.3%	0.5%	-0.5%	4.3%	38.5
COc1ccc(-c2cc(N3CCCC3)n3ncnc3n2)cc1	-30.0%	-8.4%	?	-14.4%	?	?
O=C(CCC1N=C2c3ccccc3N=C(SCc3cccc(Cl)c3)N2C1=O)NCc1cccs1 (stereo not drawn)	nt	nt	11.6µM*	nt	20.6µM*	nt
COc1ccc(CN2C(=O)CCCc3ccccc32)cc1	-19.1%	-19.1%	?	?	20.6µM*	-0.3
Cc1ccc(-c2nc(SC(C)C(=O)NC3CC3)n[nH]2)cc1 (stereo not drawn)	nt	6.9%	-10.6%	8.8%	-15.6%	0.0
Cc1ccc(OCC(=O)Nc2cccc(S(=O)(=O)NC3=NCCCCC3)c2)cc1C	2.3%	-0.4%	?	10.1%	?	16.6
O=C(CCN1CCOCC1)NNC(=O)c1ccc([N+](=O)[O-])cc1[N+](=O)[O-]	5.4%	-8.1%	?	?	-16.0%	13.0
CN(CCc1ccccn1)C(=O)CCC1CCCN(C(=O)c2c3c(nn2C)CCCC3)C1 (stereo not drawn)	?	6.2%	-5.8%	17.1%	-29.5%	23.9
COc1cc(/C=C/C(=O)NC2CCCCC2)cc(OC)c1OC	13.7%	3.4%	-3.3%	6.9%	-0.2%	7.5
Cc1cccc(C(=O)Nc2ccc(NC(=O)Cc3ccc(Cl)cc3)cc2)c1	?	0.4%	-5.0%	5.5%	-2.9%	-4.4
CCOc1ccccc1CN1CCN(Cc2[nH]c3ccccc3c2C)CC1CCO (stereo not drawn)	-21.8%	-16.6%	?	?	14.6µM*	-9.4

Screening results from PubChem.
